The text below walks through data of PubChem BioAssay (Tox21).

Experiment [1] can be described thus: qHTS assay to identify aromatase inhibitors - cell viability counter screen (AID 743084).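 Also: cells stimulated with testosterone during compound exposure; nearly all actives have a fitted effect of over 55% in size.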 A general note: In qHTS, concentration-response curves come from the screen itself.
The target in experiment [2] is Aryl hydrocarbon receptor (Homo sapiens) (UniProt P35869). As to the kind of experiment: qHTS assay to identify small molecule that activate the aryl hydrocarbon receptor (AhR) signaling pathway (AID 743085). Also: nearly all actives have a fitted effect of over 15% in size. Also: potency is read from the fitted curve at half-maximal effect.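 As to activation: HG2L7.5c1 human HepG2 liver cells with stably integrated DRE-driven firefly reporter; series mostly up to about 70 µM.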 The method in brief: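 HepG2 cells stably carrying a 20-DRE firefly luciferase reporter (HG2L7.5c1) treated with compound for 24 hr at 37C. Luciferase read by ONE-Glo luminescence, with CellTiter-Fluor viability read first.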

A short description of experiment [3]: qHTS assay to identify small molecule that activate the aryl hydrocarbon receptor (AhR) signaling pathway - cell viability counter screen (AID 743086). Also: series mostly up to about 70 µM; nearly all actives have a fitted effect of over 45% in size. The method in brief: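 HepG2-AhR-luc (HG2L7.5c1) cells, 4000/well, were preincubated 5 h at 37C, exposed to compound in qHTS format for 24 hr at 37C, then given CellTiter-Fluor for 30 min; viability was read as fluorescence in the reporter wells.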

The target in experiment [4] is Peroxisome proliferator-activated receptor gamma (Homo sapiens) (UniProt P37231). As to the kind of experiment: qHTS assay to identify small molecule agonists of the peroxisome proliferator-activated receptor gamma (PPARg) signaling pathway (AID 743094; active = well fitted activation curve with a large enough effect in the signal ratio in the repeat runs, not every such curve was filed as active; the % refers to the signal ratio). The method in brief:
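Fluorescence-based beta-lactamase readout in HEK293H PPARg UAS-bla cells after 17 h compound exposure (37C) and 1 h B/G FRET substrate incubation at room temperature.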

The target is the same in experiment [5]. As to the kind of experiment: qHTS assay to identify small molecule antagonists of the peroxisome proliferator-activated receptor gamma (PPARg) signaling pathway (AID 743191; calls by dose curve; also: series mostly up to about 63 µM; nearly all actives have a fitted effect of over 30% in size). Summed up:
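GeneBLAzer PPARg UAS-bla HEK293H cells carrying a UAS-driven beta-lactamase reporter were plated at 3000 cells/well, preincubated 5 h at 37C, then given compound for 17 h at 37C; LiveBLAzer B/G FRET substrate was read after 1 h at room temperature.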

Experiment [6] is described as follows: qHTS assay to identify small molecule antagonists of the peroxisome proliferator-activated receptor gamma (PPARg) signaling pathway - cell viability counter screen (AID 743194). Also: nearly all actives have a fitted effect of over 55% in size. Conditions: Potency: co-treated with 50 nM rosiglitazone. The method in brief:
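PPARg-UAS-bla HEK293H cells were plated, rested 5 h at 37 C, then treated with compounds plus rosiglitazone (50 nM final) for 17 h at 37 C; viability was then read by CellTiter-Glo luminescence after 30 min at room temperature.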

A short description of experiment [7]: qHTS assay for small molecule agonists of the antioxidant response element (ARE) signaling pathway (AID 743202; active = well fitted activation curve with a large enough effect in the signal ratio in the repeat runs, not every such curve was filed as active; the % refers to the signal ratio). The method in brief: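 Following a 16 h, 37 C exposure of reporter HepG2 cells (ARE-driven beta-lactamase, 2,000 cells/well) to compounds, FRET substrate was applied for 2 h at room temperature and fluorescence intensity recorded.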
Experiment [8] in a line: qHTS assay for small molecule agonists of the antioxidant response element (ARE) signaling pathway - cell viability counter screen (AID 743203; calls by dose curve; also: nearly all actives have a fitted effect of over 55% in size). Summed up:
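Parallel cytotoxicity read-out for the ARE-bla screen: HepG2 reporter cells, 16 hrs with compounds, then CellTiter-Glo luminescence.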

Experiment [9] is described as follows: qHTS assay for small molecule activators of the heat shock response signaling pathway - cell viability counter screen (AID 743209). Also: nearly all actives have a fitted effect of over 50% in size. The method in brief: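 To flag cytotoxic compounds, HSE-bla HeLa cells plated at 1500 cells/well were dosed for 5 h at 37 C, followed by the reporter FRET read and then CellTiter-Glo, with luminescence recorded 30 min after reagent addition.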

Experiment [10] is described as follows: qHTS assay for small molecule activators of the heat shock response signaling pathway (AID 743210; active = well fitted activation curve with a large enough effect in the signal ratio in the repeat runs, with a control signal flat, not every such curve was filed as active; the % refers to the signal ratio; also: series mostly up to about 63 µM). The method in brief:
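Heat shock element–beta-lactamase HeLa reporter cells; qHTS with compounds for 5 h at 37 C; detection by FRET substrate fluorescence after 2.5 h at RT.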

The nature of experiment [11]: qHTS assay to identify small molecule agonists of the peroxisome proliferator-activated receptor delta (PPARd) signaling pathway - cell viability counter screen (AID 743211). Also: nearly all actives have a fitted effect of over 55% in size. Summed up:
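PPARd-bla HEK293H cells (3000/well) were pre-incubated 5 h at 37 C, then exposed to compound for 17 h at 37 C. After 2 h with LiveBLAzer substrate, CellTiter-Glo was added to the same wells; luminescence read after 30 min at room temperature.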

The target in experiment [12] is Peroxisome proliferator-activated receptor delta (Homo sapiens) (UniProt Q03181). As to the kind of experiment: qHTS assay to identify small molecule agonists of the peroxisome proliferator-activated receptor delta (PPARd) signaling pathway (AID 743212; calls by dose curve). The method in brief: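 Beta-lactamase reporter read by fluorescence (LiveBLAzer B/G FRET, 2 h, room temperature). Test agents, in DMSO, incubated at 37 C with PPARd-bla HEK293H cells.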

The nature of experiment [13]: qHTS assay to identify small molecule antagonists of the peroxisome proliferator-activated receptor delta (PPARd) signaling pathway - cell viability counter screen (AID 743213). Also: nearly all actives have a fitted effect of over 50% in size. The method in brief:
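Viability counter-screen, qHTS format: PPARd-bla HEK293H, L165041 300 nM final, 17 h compound exposure at 37 C, CellTiter-Glo luminescence after 30 min RT.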

The target in experiment [14] is Peroxisome proliferator-activated receptor delta (Homo sapiens) (UniProt Q03181). The experiment is described as follows: qHTS assay to identify small molecule antagonists of the peroxisome proliferator-activated receptor delta (PPARd) signaling pathway (AID 743215; active = well fitted inhibition curve with a large enough effect in the signal ratio in the repeat runs, not every such curve was filed as active; the % refers to the signal ratio;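 also: cells stimulated with agonist L165041 at 300 nM final during compound exposure; series mostly up to about 62 µM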). Summed up:
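Screen format: qHTS, antagonist mode. HEK293H PPARd-bla cells received compound and 300 nM L165041 (final), 17 h, 37 C. Beta-lactamase detected via FRET substrate fluorescence, 2 h, room temperature.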

A short description of experiment [15]: qHTS assay to identify small molecule agonists of the farnesoid-X-receptor (FXR) signaling pathway - cell viability counter screen (AID 743218). Also: nearly all actives have a fitted effect of over 45% in size. The method in brief: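 Same-well cytotoxicity check on FXR-UAS-bla HEK 293T cells: 5 h attachment, 16 h compound at 37 C, CellTiter-Glo luminescence read at room temperature after 30 min.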
Experiment [16] in a line: qHTS assay to identify small molecule antagonists of the farnesoid-X-receptor (FXR) signaling pathway - cell viability counter screen (AID 743221; active = well fitted cell-killing curve with a large enough effect in the repeat runs, not every such curve was filed as active; also: nearly all actives have a fitted effect of over 50% in size). The method in brief:
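GeneBLAzer FXR-UAS-bla HEK 293T cells, compound plus chenodeoxycholic acid (50 uM final), 16 h at 37 C. CellTiter-Glo added to the same wells after the beta-lactamase read; luminescence read after 30 min at room temperature as viability.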

The target in experiment [17] is Vitamin D3 receptor (Homo sapiens) (UniProt P11473). The experiment is described as follows: qHTS assay to identify small molecule agonists of the vitamin D receptor (VDR) signaling pathway (AID 743222; calls by dose curve). The method in brief: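 Using LiveBLAzer B/G FRET detection, agonism was scored in VDR-bla cells exposed overnight (16 h, 37C) to DMSO-dissolved compounds; substrate incubation was 2 h at room temperature.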

Experiment [18] shares this target. The experiment is described as follows: qHTS assay to identify small molecule antagonists of the vitamin D receptor (VDR) signaling pathway (AID 743223; active = well fitted inhibition curve with a large enough effect in the signal ratio in the repeat runs, not every such curve was filed as active; the % refers to the signal ratio). Summed up:
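VDR-bla cells were treated with compound plus 3 nM final 1alpha,25-dihydroxyvitamin D3 for 16 h at 37C. Beta-lactamase reporter read by B/G FRET substrate fluorescence after 2 h at room temperature. qHTS format.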

Experiment [19] deals with Bile acid receptor (Homo sapiens) (UniProt Q96RI1). As to the kind of experiment: qHTS assay to identify small molecule antagonists of the farnesoid-X-receptor (FXR) signaling pathway (AID 743217; active = well fitted inhibition curve with a large enough effect in the signal ratio in the repeat runs, not every such curve was filed as active; the % refers to the signal ratio). Summed up: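 Quantitative HTS, beta-lactamase reporter format: FXR-UAS-bla HEK 293T cells co-treated 16 h at 37 °C with compounds and 50 uM final chenodeoxycholic acid, then read by B/G FRET fluorescence.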

Experiment [20] has the same target. As to the kind of experiment: qHTS assay to identify small molecule agonists of the farnesoid-X-receptor (FXR) signaling pathway (AID 743220; active = well fitted activation curve with a large enough effect in the signal ratio in the repeat runs, not every such curve was filed as active; the % refers to the signal ratio). The method in brief: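 FXR-UAS-bla HEK 293T cells carrying a UAS-driven beta-lactamase reporter were plated for 5 h at 37C/5% CO2, then exposed to DMSO-dissolved Tox21 10K compounds for 16 h at 37C. A LiveBLAzer B/G FRET substrate was loaded for 2 h at room temperature before fluorescence reading.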

Records with an inconclusive call do not appear. Active and inactive are the calls of the source. Unless noted, calls follow the shape of the dose curve; as a rule, active = well fitted curve in the direction sought with a large enough effect in the repeat runs; inconclusive = weak or mixed curves; inactive = no such curve, though single readings can be large; an effect the other way counts as inactive or inconclusive.

Sequence of Bile acid receptor (Homo sapiens) (Q96RI1 whole entry, looked up): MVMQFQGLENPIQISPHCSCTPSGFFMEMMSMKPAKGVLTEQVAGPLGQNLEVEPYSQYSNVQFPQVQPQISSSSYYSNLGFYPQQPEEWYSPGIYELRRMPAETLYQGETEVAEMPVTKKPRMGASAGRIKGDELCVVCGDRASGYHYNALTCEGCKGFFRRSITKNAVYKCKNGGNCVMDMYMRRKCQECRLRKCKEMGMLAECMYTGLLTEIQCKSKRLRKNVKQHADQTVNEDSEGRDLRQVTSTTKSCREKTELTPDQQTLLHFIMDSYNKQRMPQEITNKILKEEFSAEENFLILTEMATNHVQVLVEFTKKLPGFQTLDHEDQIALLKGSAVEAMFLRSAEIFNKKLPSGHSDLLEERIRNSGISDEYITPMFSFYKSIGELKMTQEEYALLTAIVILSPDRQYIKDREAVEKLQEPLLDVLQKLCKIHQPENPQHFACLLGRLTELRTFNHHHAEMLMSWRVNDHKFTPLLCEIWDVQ
Sequence of Peroxisome proliferator-activated receptor gamma (Homo sapiens) (P37231 whole entry, looked up): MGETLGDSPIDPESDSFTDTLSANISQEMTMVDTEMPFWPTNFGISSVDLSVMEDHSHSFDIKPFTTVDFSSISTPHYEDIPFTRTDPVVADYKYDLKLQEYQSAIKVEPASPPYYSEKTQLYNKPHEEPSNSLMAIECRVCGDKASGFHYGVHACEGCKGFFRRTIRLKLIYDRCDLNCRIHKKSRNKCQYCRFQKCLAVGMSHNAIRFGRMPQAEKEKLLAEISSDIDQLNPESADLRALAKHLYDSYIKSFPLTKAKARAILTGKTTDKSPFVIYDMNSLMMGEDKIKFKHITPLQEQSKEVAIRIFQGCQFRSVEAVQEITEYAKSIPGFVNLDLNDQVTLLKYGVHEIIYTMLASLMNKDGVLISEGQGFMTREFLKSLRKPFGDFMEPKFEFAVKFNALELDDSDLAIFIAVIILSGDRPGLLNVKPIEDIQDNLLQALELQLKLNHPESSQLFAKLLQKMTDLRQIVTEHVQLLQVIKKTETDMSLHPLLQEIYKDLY
Sequence of Peroxisome proliferator-activated receptor delta (Homo sapiens) (Q03181 whole entry, looked up): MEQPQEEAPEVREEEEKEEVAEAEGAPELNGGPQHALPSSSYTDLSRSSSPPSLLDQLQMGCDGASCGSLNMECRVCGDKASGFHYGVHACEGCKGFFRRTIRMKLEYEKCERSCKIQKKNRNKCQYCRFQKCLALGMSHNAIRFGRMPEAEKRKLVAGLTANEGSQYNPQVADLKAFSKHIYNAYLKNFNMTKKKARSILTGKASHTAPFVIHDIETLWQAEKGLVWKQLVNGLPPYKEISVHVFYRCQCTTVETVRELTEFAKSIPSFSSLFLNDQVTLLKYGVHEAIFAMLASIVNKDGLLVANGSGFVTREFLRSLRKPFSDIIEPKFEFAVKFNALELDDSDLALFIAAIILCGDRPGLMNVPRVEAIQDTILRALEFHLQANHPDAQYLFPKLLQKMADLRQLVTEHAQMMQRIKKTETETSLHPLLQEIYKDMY
Sequence of Vitamin D3 receptor (Homo sapiens) (P11473 whole entry, looked up): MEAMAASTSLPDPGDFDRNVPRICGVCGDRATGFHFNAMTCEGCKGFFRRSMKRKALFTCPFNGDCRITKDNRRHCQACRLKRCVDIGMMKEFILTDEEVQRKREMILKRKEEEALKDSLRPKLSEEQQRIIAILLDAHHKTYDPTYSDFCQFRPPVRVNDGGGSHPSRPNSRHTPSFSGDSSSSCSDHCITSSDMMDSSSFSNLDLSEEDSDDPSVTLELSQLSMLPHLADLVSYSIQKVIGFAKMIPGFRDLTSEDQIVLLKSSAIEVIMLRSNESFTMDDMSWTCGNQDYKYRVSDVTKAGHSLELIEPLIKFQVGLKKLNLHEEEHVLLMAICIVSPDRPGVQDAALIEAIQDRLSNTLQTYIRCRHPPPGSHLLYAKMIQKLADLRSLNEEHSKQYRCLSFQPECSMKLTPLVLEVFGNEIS
Sequence of Aryl hydrocarbon receptor (Homo sapiens) (P35869 whole entry, looked up): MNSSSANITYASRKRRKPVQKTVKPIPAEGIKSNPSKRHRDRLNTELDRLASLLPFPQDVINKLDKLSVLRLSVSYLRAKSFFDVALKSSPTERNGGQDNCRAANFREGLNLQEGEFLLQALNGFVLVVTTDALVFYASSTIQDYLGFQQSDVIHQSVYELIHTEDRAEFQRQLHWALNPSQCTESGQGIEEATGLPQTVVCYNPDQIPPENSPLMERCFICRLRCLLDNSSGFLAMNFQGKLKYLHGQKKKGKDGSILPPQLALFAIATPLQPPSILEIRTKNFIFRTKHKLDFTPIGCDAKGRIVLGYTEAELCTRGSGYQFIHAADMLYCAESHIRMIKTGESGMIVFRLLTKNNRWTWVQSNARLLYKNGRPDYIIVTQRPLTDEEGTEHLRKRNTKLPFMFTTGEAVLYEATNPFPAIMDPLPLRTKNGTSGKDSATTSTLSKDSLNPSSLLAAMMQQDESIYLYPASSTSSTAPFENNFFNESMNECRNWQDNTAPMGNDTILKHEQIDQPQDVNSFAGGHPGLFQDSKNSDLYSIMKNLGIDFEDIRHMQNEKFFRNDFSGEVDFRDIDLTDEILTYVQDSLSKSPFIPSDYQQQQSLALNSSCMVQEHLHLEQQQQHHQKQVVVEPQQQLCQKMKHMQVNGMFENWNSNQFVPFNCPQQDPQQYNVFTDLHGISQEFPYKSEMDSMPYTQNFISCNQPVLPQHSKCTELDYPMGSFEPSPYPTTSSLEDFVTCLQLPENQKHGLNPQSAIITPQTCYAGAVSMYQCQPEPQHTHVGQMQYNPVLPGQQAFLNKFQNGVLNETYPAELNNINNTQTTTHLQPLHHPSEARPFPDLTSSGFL

For `CC1NCCOC1c1ccccc1` (stereo not drawn), the Potency entry in experiment [1], in [2], in experiment [3], in experiment [5], in experiment [6] and in experiment [7] was “inactive” each time. Further, the Potency result in [8], in experiment [9], in experiment [10], in experiment [11], in experiment [13] and in [14] was “inactive” throughout. The Potency entry in experiment [15] and in experiment [16] was “inactive” each time. The call in [4], in experiment [12], in [17] and in experiment [18] was inactive.

On to `CC(=NC#N)N(C)Cc1ccc(Cl)nc1`, for which the Potency result in experiment [1], in experiment [2], in [3], in experiment [5], in [6] and in experiment [7] was “inactive” throughout. For the same compound, the Potency entry in experiment [8], in experiment [9], in experiment [10], in experiment [11], in experiment [13] and in [15] was “inactive” each time. For the same compound, the Potency entry in [16] was “inactive”. In addition, the compound was called inactive in [4], in experiment [12], in experiment [17] and in [18].

Turning to `COC(=O)c1ccccc1CS(=O)(=O)NC(=O)Nc1nc(OC)cc(OC)n1`, the Potency entry in [1], in experiment [2], in experiment [3], in experiment [5], in experiment [6] and in [7] was “inactive” each time. Also, the Potency entry in [8], in experiment [9], in [10], in experiment [11], in [13] and in experiment [14] was “inactive” each time. Moreover, the Potency entry in experiment [15] and in experiment [16] was “inactive” throughout. The outcome in experiment [4], in experiment [12], in experiment [19], in experiment [20], in experiment [17] and in [18] was inactive.

For the compound `COC(=O)c1ccc(CBr)cc1`, the Potency result in experiment [1], in [2], in [3], in [5], in experiment [6] and in [7] was “inactive” throughout. The Potency result in experiment [8], in experiment [9], in [10], in [11], in experiment [13] and in experiment [14] was “inactive” in each case. For the same compound, the Potency entry in experiment [15] and in [16] was “inactive” throughout. Moreover, the compound was called inactive in experiment [4], in [12], in [17] and in experiment [18].

Consider `N=C(N)[Se]`, for which the Potency entry in experiment [1], in [2], in [3], in [5], in experiment [6] and in [7] was “inactive” each time. In addition, the Potency entry in experiment [8], in [9], in experiment [10], in experiment [11], in [14] and in experiment [15] was “inactive” throughout. In addition, the outcome in experiment [4], in experiment [12], in [17] and in experiment [18] was inactive.

With `CCC1(c2cccc(O)c2)CCCCN(C)C1` (stereo not drawn), the Potency entry in experiment [1], in experiment [2], in [3], in experiment [5], in experiment [6] and in [7] was “inactive” in each case. Moreover, the Potency entry in [8], in [9], in [10], in experiment [11], in experiment [13] and in experiment [14] was “inactive” throughout. The Potency result in experiment [15] and in experiment [16] was “inactive” each time. Besides, the compound was called inactive in experiment [4], in experiment [12], in [17] and in [18].

Consider `NC(=O)OCCCc1ccccc1`, for which the Potency result in [1], in [2], in experiment [3], in experiment [5], in experiment [6] and in experiment [7] was “inactive” in each case. Besides, the Potency result in experiment [8], in [9], in experiment [10], in experiment [11], in [15] and in experiment [16] was “inactive” in each case. The call in experiment [4] was inactive.

As to `Clc1ccc(C(Cl)(Cl)Cl)cn1`, the Potency result in experiment [1], in experiment [3], in experiment [5], in experiment [6], in experiment [7] and in [9] was “inactive” in each case. The Potency entry in [10], in [11], in [13], in experiment [14], in experiment [15] and in experiment [16] was “inactive” throughout. In addition, the Potency in experiment [2] is 48.6 µM (active). In addition, the outcome in experiment [4], in experiment [12], in experiment [19], in [20] and in experiment [17] was inactive.
